High-throughput results from PubChem.
TDP1 cell CPT – qHTS for Inhibitors of human tyrosyl-DNA phosphodiesterase 1 (TDP1): qHTS in cells in presence of CPT. chicken DT40 Tdp1-/-;hTDP1 cells + 20 nM CPT, ATP luminescence, 48 h. 420,000 compounds, 12% hits. Potency, µM (titrated, usually from 46.2 µM), inactives show top-dose activity change, negative = growth inhibition, actives largely listed as inhibitors; note: nearly all actives have a fitted effect of over 55% in size
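Chicken DT40 Tdp1-/- cells complemented with human TDP1, 400 cells/well, exposed to compounds plus 20 nM camptothecin for at least 48 h at 37 C; viability read as ATP content by CellTiter-Glo luminescence.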
RORg inh – qHTS for inhibitors of ROR gamma transcriptional activity | Nuclear receptor ROR-gamma (Mus musculus), P51450 | 310,000 compounds, 5.4% hits | Potency, µM (titrated, usually from 53.6 µM), without a hit: at the top dose activity change, negative = inhibition, usual class: inhibitors | Drosophila S2 Gal4-RORgamma UAS-luciferase reporter, 20 h; note: nearly all actives have a fitted effect of over 60% in size
Target sequence (P51450 whole entry, looked up, the tested form may be a part): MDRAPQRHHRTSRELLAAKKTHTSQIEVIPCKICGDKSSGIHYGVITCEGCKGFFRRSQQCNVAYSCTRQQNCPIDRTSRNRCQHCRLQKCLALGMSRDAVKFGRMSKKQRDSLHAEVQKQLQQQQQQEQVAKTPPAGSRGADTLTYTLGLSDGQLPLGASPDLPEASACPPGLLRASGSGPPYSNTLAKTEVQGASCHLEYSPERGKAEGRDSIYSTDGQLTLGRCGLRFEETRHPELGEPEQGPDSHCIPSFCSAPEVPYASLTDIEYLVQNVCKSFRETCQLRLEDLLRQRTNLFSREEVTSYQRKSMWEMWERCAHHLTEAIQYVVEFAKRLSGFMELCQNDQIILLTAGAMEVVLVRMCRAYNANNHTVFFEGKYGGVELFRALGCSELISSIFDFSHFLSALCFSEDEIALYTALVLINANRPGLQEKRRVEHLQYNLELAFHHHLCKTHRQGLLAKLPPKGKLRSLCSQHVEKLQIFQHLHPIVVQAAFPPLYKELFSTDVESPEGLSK
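Using a luciferase readout, inhibitors were identified by reduced reporter activity in Drosophila cells coexpressing a copper-inducible Gal4–ROR gamma fusion and UAS-driven Photinus luciferase, incubated 20 hr after 700 uM copper sulfate.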
12-LOX inh – Primary qHTS assay for inhibitors of human arachidonate 12S-lipoxygenase (ALOX12): Round 2; Polyunsaturated fatty acid lipoxygenase ALOX12 (Homo sapiens), P18054; purified 12hLO, xylenol orange hydroperoxide absorbance; Potency, µM (doses to about 108 µM), for the others: at the top dose activity change, negative = inhibition, usual class: inhibitors; 580,000 compounds, 1.1% hits; AID 1671190, 2021
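Purified human 12hLO at 150 nM in 25 mM Hepes, 0.01% Triton X-100, pH 7.0, preincubated 15 min at room temperature with compound. Reaction started with 40 uM arachidonic acid, 30 min at room temperature. Hydroperoxide measured by Fe-xylenol orange, 573/405 nm absorbance ratio.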
VP16 counter – VP16 counterscreen qHTS for inhibitors of ROR gamma transcriptional activity; Drosophila S2 Gal4-VP16 UAS-luciferase, luminescence, 20 h; Potency, µM (top dose mostly 53.6 µM), without a hit: at the top dose activity, negative = inhibition, hits mostly inhibitors; 310,000 compounds, 3.5% hits; AID 2546, 2010;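 note: Gal4-VP16 expression switched on by copper sulfate through the metallothionein promoter; nearly all actives have a fitted effect of over 50% in size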
ELG1 DNA repair – qHTS screen for small molecules that inhibit ELG1-dependent DNA repair in human embryonic kidney (HEK293T) cells expressing luciferase-tagged ELG1; 330,000 compounds, 2.3% hits; Potency, µM (series often up to 46.1 µM), for inactives: top-dose activity change, negative = inhibition, usual class: inhibitors; HEK293T ELG1-luciferase reporter, luminescence, 16 h; DNA damage induced by 5-fluorouridine; note: nearly all actives have a fitted effect of over 55% in size
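Cells (2,000 per well) received 5-fluorouridine plus test compound or DMSO and were incubated 16 hr at 37 °C, 5% CO2. Luciferase activity was read by luminescence 30 min after ONE-Glo addition; signal suppression marked inhibition of damage-induced ELG1 function.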
DT40 TDP1 no CPT – qHTS for Inhibitors of human tyrosyl-DNA phosphodiesterase 1 (TDP1): qHTS in cells in absence of CPT | DT40 Tdp1-/- hTDP1 cells, no CPT, ATP luminescence, 48 h | Potency, µM (doses to about 46.2 µM), inactives show at the highest dose activity change, negative = growth inhibition, most hits filed as inhibitors | 420,000 compounds, 15% hits | AID 686978, 2013; note: nearly all actives have a fitted effect of over 55% in size
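Camptothecin absent (DMSO only). Human TDP1-complemented DT40 knockout cells, 400 cells/well, 37 °C for minimum 48 hr; ATP measured via CellTiter-Glo, 30 min dark incubation, luminescence.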
* hit, by the source's call; ? = inconclusive; nt = no result shown; [ ] = dose if it differs, or a comment. Shown are actives, neighbours in structure and some others; about 15% of the full set was active somewhere. Calls come from the whole dose curve; as a rule, active = well fitted curve in the direction sought with a large enough effect; inconclusive = small, poorly fitted or top-dose-only effect, or another doubt; inactive = no such curve, though single readings can be large; an effect the other way counts as inactive or inconclusive. % is set by controls: 0 for no effect and ±100 for the full control effect; potency is the fitted concentration of half-maximal effect.

SMILES	TDP1 cell CPT	RORg inh	12-LOX inh	VP16 counter	ELG1 DNA repair	DT40 TDP1 no CPT
Cc1nc2ccc(C(=O)N3c4ccccc4N=C(c4ccc(C(F)(F)F)cc4)C3C(=O)NC(C)(C)C)cc2[nH]1 (centres undefined)	?	nt	-2%	nt	nt	15µM*
Fc1ccc(NC(=S)NN=Cc2ccccc2Cl)cc1	2.3µM*	nt	50µM*	nt	nt	3.3µM*
O=C(C[n+]1ccccc1)Nc1ccccc1[N+](=O)[O-]	6%	-9%	0%	-5%	1%	-1%
COCCNc1nc(-c2c(C)noc2C)nc2ccccc12	-22%	-19%	-14%	-22%	nt	-17%
COC(=O)c1cccc(OC(=O)c2ccccc2C)c1	nt	nt	-2%	nt	nt	nt
CCOc1ccccc1OCCCC(=O)N1CCN(S(=O)(=O)c2ccc(C)cc2C)CC1	21µM*	nt	21%	nt	?	-57%
O=C(Nc1cccc(S(=O)(=O)N2CCCCCC2)c1)c1cccc2cccnc12	nt	nt	-4%	nt	nt	nt
COc1cc2ncnc(Nc3ccc4c(c3)OCO4)c2cc1OC	-24%	4%	18%	-7%	2%	-1%
O=C(Nc1ccccc1N1CCN(c2ccc(F)cc2)CC1)C12CC3CC(CC(C3)C1)C2	?	-16%	0%	-10%	-15%	?
CCCN1CCN(c2ncnc3sc(C(=O)Nc4ccc(C(C)C)cc4)c(C)c23)CC1	21µM*	nt	?	nt	nt	?
O=C(Nc1ccc2c(c1)OCCO2)c1cccc2nc3ccccc3nc12	23µM*	-24%	-3%	-20%	?	15µM*
COc1ccc(S(=O)(=O)n2oc(=O)cc2-c2ccccc2)cc1OC	-7%	0%	14µM*	-6%	?	-7%
O=C1N[C@@H](Cc2ccccc2)COC(=O)[C@H](Cc2ccc(F)cc2)CC/C=C/C[C@H]1CC(=O)N(CCO)Cc1ccccc1	?	nt	0%	nt	?	?
Cc1ccccc1Cn1nc2n(c1=O)CCCCC2	nt	nt	27%	nt	nt	nt
Cc1cc(C)cc(NS(=O)(=O)c2ccc3c(c2)c(=O)n(C)c(=O)n3C)c1	1.8µM*	17%	14%	4%	?	2.1µM*
Cc1ccc(C(=O)/C=C/Nc2cccc(O)c2)cc1	?	2.2µM*	?	1µM*	?	?
COc1ccc(-c2nc(C#N)c(NCCN(C)C)o2)cc1OC	nt	nt	-1%	nt	nt	nt
CN(Cc1ccccc1)C(=O)c1cccc(NC(=O)Cc2ccc(NC(=O)C3CCN(C(=O)C4CCC4)CC3)cc2)c1	?	nt	-12%	nt	nt	23µM*
Cc1ccc(S(=O)(=O)N2CCCN(c3nc4cc(C)ccc4cc3C#N)CC2)cc1	?	-10%	5%	-1%	?	?
CCCCCCNC(=O)O[C@H]1Cn2c(=O)n(CCCCCC)c(=O)n2[C@@H]2CN(S(=O)(=O)c3ccc(C)cc3)C[C@]12O	?	nt	?	nt	nt	21µM*
Cc1ccc2c(c1)c1c(n2CC(O)CNC(C)(C)C)CCCC1 (centres undefined)	?	-14%	-28%	6%	5%	?
CCC(NC(=O)c1ccc2nc(Cc3ccc(OC)cc3)oc2c1)c1ccncc1 (centres undefined)	7.3µM*	22%	17%	?	?	3.7µM*
O=S(=O)(NC1CC(NS(=O)(=O)OCC(Cl)(Cl)Cl)C2CCCCC12)OCC(Cl)(Cl)Cl (centres undefined)	15µM*	?	nt	?	?	15µM*
O=Cc1cc(N=Nc2ccccc2Cl)ccc1O	21µM*	11µM*	?	6%	?	4.1µM*
Cc1ccc([C@H]2C[C@@H](n3cc(-c4ccc(F)cc4)nn3)[C@H](O)CN2C(=O)c2cccs2)cc1	18µM*	nt	?	nt	nt	15µM*
SMILES	TDP1 cell CPT	RORg inh	12-LOX inh	VP16 counter	ELG1 DNA repair	DT40 TDP1 no CPT
CSc1nnc(N2C(=O)C(O)=C(C(=O)c3ccco3)C2c2cccc(Cl)c2)s1 (centres undefined)	-3%	-44%	40µM*	-2%	10%	-4%
CS(=O)(=O)Nc1cccc(C2=NN(C(=O)CCC(=O)O)C(c3cccs3)C2)c1 (centres undefined)	-7%	-19%	7%	12%	-1%	-4%
O=S(=O)(c1ccc(C(F)(F)F)cc1)N1CCN(c2nc(-c3cccs3)nc3ccccc23)CC1	-21%	nt	nt	nt	nt	-30%
CCS(=O)(=O)N1CCC(NC(=O)c2cccc(NC(=O)c3cccs3)c2)CC1	nt	nt	5%	nt	nt	nt
COc1cc2c(-c3cc(Br)ccc3O)nc3c(c(C)nn3-c3ccccc3)c2cc1OC	?	nt	-16%	nt	nt	-24%
O=S(=O)(c1ccc(Cl)s1)N1CCOc2ccc(COCc3ccccc3)cc2C1	nt	nt	-3%	nt	nt	nt
Nc1nc(/C=C/c2cccnc2)nc(-c2ccccc2O)n1	2.9µM*	-27%	5%	-16%	3%	9.2µM*
CO/N=C/NC(=O)c1ccc([N+](=O)[O-])c(CS(=O)(=O)c2ccc(Cl)cc2)c1	7.3µM*	10%	0%	-6%	-2%	10µM*
CC(C)(C)C1CCc2nc(NC(=O)c3ccc([N+](=O)[O-])cc3)sc2C1 (centres undefined)	?	nt	-13%	nt	nt	?
CN=c1scc(-c2cccs2)n1/N=C/c1ccccc1	nt	nt	14%	nt	nt	nt
N#Cc1cnn2c(C(F)F)cc(-c3ccccc3)nc12	nt	nt	61%	nt	nt	nt
CC(C)(C)C1CCc2nc(NC(=O)c3cccc(Cl)c3)sc2C1 (centres undefined)	?	nt	?	nt	nt	23µM*
O=C1CC[C@@]2(C(=O)N3CCOCC3)CCCC[C@@H]2N1CCc1ccccc1	nt	nt	2%	nt	nt	nt
Cc1cc(C)nc(SCCCNCc2c(F)cccc2Cl)n1	-19%	-21%	0%	2%	-4%	-15%
Cc1cc(=O)n(CC(=O)Nc2ccccc2)c(-c2ccccc2)n1	nt	nt	1%	nt	nt	nt
O=C(Nc1ccc(Cl)c(C(F)(F)F)c1)c1ccc(Cl)c(Cl)c1	nt	nt	-1%	nt	nt	nt
COc1ccc(C(=O)/C=C/Nc2cc(C)ccn2)cc1	-13%	0.2µM*	-94%	?	?	-26%
COc1ccc(/C=C(\C#N)c2nc(-c3cc4ccccc4oc3=O)cs2)cc1OC	4%	nt	1%	nt	nt	-3%
COc1ccc(C(=O)Nc2ccccc2C(=O)Nc2cc(C)ccn2)cc1	?	?	0%	?	?	18µM*
